High-throughput results as filed in PubChem.
Dicer inh: blocks human Dicer maturation of pre-miR-21. Q9UPY3. AID 1347074. z-score at 25 µM. cat-ELCCA pre-miR-21 Dicer processing, chemiluminescence; stronger effect = higher value. 47,000 tested, 6% active; in the data active = z-score above about 3, passing the limit was not always enough;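 also: higher signal means more uncleaved substrate so more Dicer inhibition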
Hits are given with their value; . = inactive. Many of the other results were omitted from the sample, so hits are more common in it than they were.

SMILES	Dicer inh
CSc1nc(C)nc(N/C=C(\C#N)S(=O)(=O)c2ccccc2)n1	.
CC1CCc2c(sc3ncnc(SCC(=O)c4ccc(Br)cc4)c23)C1 (stereo unspecified)	.
O=C1CC(c2cccs2)CC2=C1C(c1cccc(O)c1)Nc1ccccc1N2 (stereo unspecified)	3.2
Cc1csc(NC(=O)Nc2ccc(C(F)(F)F)cc2)c1Cl	.
N#C/C(=C\N1CCc2ccccc2C1)C(=O)c1cccs1	.
O=S(=O)(NC(=NCCc1ccccc1)Nc1cccc(Cl)c1)c1ccccc1	.
CC1=C(C(=O)Nc2cc(C)ccn2)C(c2cccc(Br)c2)C2=C(CC(C)(C)CC2=O)N1 (stereo unspecified)	.
Cc1ccccc1OC1C(=O)N(Cc2ccc3c(c2)OCO3)C1c1ccc2c(c1)OCO2 (stereo unspecified)	.
CCOC(=O)c1c(CN2CCOCC2)oc2ccc(OC)cc12	3.52
CCOC(=O)c1nnn2c1nc(N/N=C/c1ccncc1)c1ccccc12	.
Cn1c2c(c3ccccc31)C(=O)C(Cn1ccnc1)CC2 (stereo unspecified)	.
CCOc1ccc(C2c3c(oc4ccccc4c3=O)C(=O)N2c2ccc(C)cn2)cc1 (stereo unspecified)	3.6
O=C1CC(c2ccccc2)CC2=C1C(c1cccs1)Nc1ccccc1N2 (stereo unspecified)	.
CCOC(=O)C1CCN(Cc2ccccc2)CC1=O (stereo unspecified)	.
COc1ccc2c(c1)CCCN2C(=O)c1sc2ccccc2c1Cl	.
Cc1ccc(-c2cnc(NCc3ccc(F)cc3F)n2C)cc1	.
NNC(=O)c1cn2cc(C(F)(F)F)cc(Cl)c2n1	4.81
O=C(CSc1nnc(-c2ccco2)n1-c1ccccc1Cl)c1ccc(F)cc1	.
COc1ccc(OC)c(N2CC(=O)N(c3cc(OC)ccc3OC)CC2=O)c1	.
CCCCOC(=O)C1=C(C)NC2=C(C(=O)CCC2)C1c1ccncc1 (stereo unspecified)	.
CCCOC(=O)C1=C(C)NC2=C(C(=O)CC(C)(C)C2)C1c1cccnc1 (stereo unspecified)	.
O=c1oc2cc(S(=O)(=O)N3CCCC3)ccc2c2ccc(S(=O)(=O)N3CCCC3)cc12	3.5
C/C(=C\C#N)NC(=O)c1nccnc1C(=O)O	4.61
Cc1cc(C)c2c(c1)-c1cc(C)nn1C(c1cccc(O)c1O)N2 (stereo unspecified)	30
O=C1c2ccccc2S(=O)(=O)N1CCCCCN1C(=O)c2ccccc2S1(=O)=O	.
SMILES	Dicer inh
COc1ccc(N2C(=O)N(c3ccc(OC)cc3)C3CS(=O)(=O)CC32)cc1 (stereo unspecified)	3.9
CN(C)/C=N/NC(=O)COc1ccc(SC(F)(F)F)cc1	.
CC1CCCCN1C(=O)c1nn2c(c1Cl)NC(c1ccco1)CC2C(F)(F)F (stereo unspecified)	.
CCc1cc(C(=O)c2ccc(OC)cc2)c(NC(=O)COc2ccccc2)s1	.
Cc1c(O)c(=O)n(-c2ccccc2)n1C	.
COc1ccc(C2=NN3C(C2)c2ccccc2OC3c2ccc(C)cc2)cc1OC (stereo unspecified)	.
Cc1ccc(-c2nnc(-c3cccs3)o2)cc1	.
O=C(c1ccncc1)N1CCN(C(=O)c2cccs2)CC1	.
Cc1c2n(c3ccccc13)CC/C2=N/OC(=O)Nc1ccc(Cl)cc1Cl	.
Nc1ccccc1Sc1nc2cc(Cl)ccc2s1	.
O=C(Nc1cc(Cl)cc(Cl)c1)Nc1cc(-c2ccco2)[nH]n1	.
O=C(Oc1ccc2c(=O)c(Oc3ccccc3Cl)coc2c1)c1ccco1	.
c1ccc(NC2=NCCCCC2)cc1	.
Clc1ccccc1/C=N/Nc1ncc(-c2ccc3c(c2)OCCCO3)s1	.
O=C(NC1CCCC1)C1CC(c2c(F)cccc2Cl)=NO1 (stereo unspecified)	.
Cc1ccc(-c2nnc(Nc3cccc(O)c3)c3ccccc23)cc1S(=O)(=O)N(C)C	.
CCOC(=O)N1CCc2c(sc(NC(=O)CN3CCc4ccccc43)c2C#N)C1	5.3
CCOC(=O)Cc1cc(C)[nH]c1C(=O)OCC	.
CN(C)c1ccc(Oc2ccc3c(c2)CCC2C3CCC3(C)C(=O)CCC23)cc1 (stereo unspecified)	.
N#Cc1c(=N)nc2oc3ccccc3c3cc(-c4ccccc4)[nH]c1c23	.
COc1ccc(OC)c(C2NC(=O)c3c(sc4c3CCCC4)N2)c1 (stereo unspecified)	.
CC1(C)Cc2nc3sc4c(NCC5CCCO5)ncnc4c3cc2CO1 (stereo unspecified)	5.74
CCOC(=O)C1=C(C)Nc2nc3ccccc3n2C1c1ccc(O)cc1 (stereo unspecified)	.
N#Cc1c(SCc2ccc(Cl)cc2)nsc1Nc1ccc(Cl)cc1	3.04
CCOC(=O)C(C)Oc1ccc2c(C)cc(=O)oc2c1 (stereo unspecified)	.
SMILES	Dicer inh
COc1ccc(-c2nc3n(n2)C(c2ccc4c(c2)OCO4)C2=C(CC(C)(C)CC2=O)N3)cc1OC (stereo unspecified)	3
CCOC(=O)C(O)(NC(=O)c1ccccc1C)C(F)(F)F (stereo unspecified)	.
CCCCSC1=C(C#N)C(=O)NC(c2ccc(C(=O)O)cc2)S1 (stereo unspecified)	.
Cc1ccc(-n2c(=O)[nH]c3c(oc4nc(-c5ccccc5)cc(-c5ccccc5)c43)c2=O)cc1	.
Cc1ccc(CNc2ncc(-c3ccc(F)cc3)n2C)cc1	.
S=c1ncc(Sc2ncccn2)c(-c2ccc(Cl)cc2)[nH]1	.
CCCOC(=O)C1=C(C)NC2=C(C(=O)CC(C)(C)C2)C1c1ccc(SC)cc1 (stereo unspecified)	.
Cc1c(NC(=O)CSc2nnc3c4ccccc4n(C)c3n2)c(=O)n(-c2ccccc2)n1C	3.2
O=S(=O)(N/N=C/c1ccccc1Cl)c1ccc(-c2ccccn2)s1	.
Cc1cccc(Nc2nc(-c3ccc(O)c(O)c3)cs2)n1	5.16
O=C(CSc1nnc(SCC(=O)c2cccc([N+](=O)[O-])c2)s1)c1cccc([N+](=O)[O-])c1	.
COc1ccc(C2CC(=O)C=C(NC3Cc4ccccc4C3)C2)cc1OC (stereo unspecified)	.
Cc1cc(Cl)c(OC(=O)c2c(Cl)cccc2Cl)c(Cl)c1	.
C=C(C)Cn1c(COc2ccc(OC)cc2)nc2ccccc21	.
O=C(O)COc1ccc2oc3c(c2c1)CCCC3	.
Cc1nnc(N2C(=O)C(O)=C(C(=O)c3cccs3)C2c2ccc(C(C)C)cc2)s1 (stereo unspecified)	.
O=C(O)c1ccc2nc(-c3ccccc3)c(-c3ccccc3)nc2c1	.
CCOC(=O)CSC(=S)Nc1ccccc1OC	.
COC(=O)c1sccc1Oc1ccc(C(F)(F)F)cc1N	.
Cc1nn2c(C(F)(F)F)cc(-c3cccnc3)nc2c1-c1ccc(Cl)cc1	.
C=CCn1c2ccccc2c2nnc(SCC(=O)Nc3c(C)n(C)n(-c4ccccc4)c3=O)nc21	.
CCSCCOC(=O)C1=C(C)NC2=C(C(=O)CCC2)C1c1ccc(F)cc1 (stereo unspecified)	6.41
Cc1nc(-c2ccc(S(=O)(=O)N3CCCN(C(=O)OC(C)(C)C)CC3)s2)cs1	.
CC(C)(C)NC1CC(=O)N(c2ccc(Cl)cc2)C1=O (stereo unspecified)	.
COC(=O)c1ccccc1Sc1c(-c2ccccc2)nc2ccccn12	.
SMILES	Dicer inh
CN1C(=O)c2cccc3c(S(=O)(=O)Nc4ccc(C(=O)O)cc4)ccc1c23	.
COc1ccc(-c2noc(COc3ccc(C(C)C)cc3)n2)cc1	.
CCCC1=C(c2ccccc2)C(=O)NC1	.
COC(=O)c1cc(NS(=O)(=O)c2ccc(Br)cc2)cc(C(=O)OC)c1	3.9
Nc1nc2c(-c3ccc([N+](=O)[O-])cc3)nnn2c2ccccc12	3.88
Cc1ccc(N2C(=O)C3CC=CCC3C2=O)cc1Cl (stereo unspecified)	.
O=C1CCc2cc(C(=O)CSc3ccccc3)ccc2N1	.
O=[N+]([O-])c1cc(C(F)(F)F)ccc1Oc1ccc(SC(F)(F)F)cc1	.
O=C1Nc2ccccc2/C1=C\C1CC2C=CC1C2 (stereo unspecified)	.
c1ccc2[nH]c(-c3ccc(-c4nc5ccccc5o4)cc3)nc2c1	.
O=C1NC(=S)S/C1=C/c1ccc(Sc2ccc(C(F)(F)F)cn2)c([N+](=O)[O-])c1	3.4
COC(=O)Cc1nc(NC(=O)C2CCC2C(=O)O)sc1C (stereo unspecified)	3.33
CSc1ccc(C2C(C(=O)OCCOc3ccccc3)=C(C)NC3=C2C(=O)CC(C)(C)C3)cc1 (stereo unspecified)	.
CC1CCc2c(sc3nnn(CC(=O)Nc4ccc(Cl)cc4)c(=O)c23)C1 (stereo unspecified)	3.58
